Assay [1] is described as follows: qHTS assay to identify small molecule agonists of the peroxisome proliferator-activated receptor delta (PPARd) signaling pathway - cell viability counter screen (AID 743211). Also: nearly all actives have a fitted effect of over 55% in size. Also: potency is read from the fitted curve at half-maximal effect. The method, boiled down:
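qHTS cell viability: PPARd-bla HEK293H; 17 h cpd, 37C; CellTiter-Glo, luminescence at 30 min RT.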
On the technique in general: Quantitative high-throughput screening tests each substance at several concentrations.

For assay [2], the target named is Peroxisome proliferator-activated receptor delta (Homo sapiens) (UniProt Q03181). The experiment in a line: qHTS assay to identify small molecule agonists of the peroxisome proliferator-activated receptor delta (PPARd) signaling pathway (AID 743212; calls by dose curve). The method, boiled down: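 A PPARd-bla HEK293H line with beta-lactamase under an Upstream Activator Sequence is treated with compounds at 37 C. Substrate loading for 2 h at room temperature precedes the fluorescence measurement.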

A short description of assay [3]: qHTS assay to identify small molecule antagonists of the peroxisome proliferator-activated receptor delta (PPARd) signaling pathway - cell viability counter screen (AID 743213). Also: nearly all actives have a fitted effect of over 50% in size. Also: potency is read from the fitted curve at half-maximal effect. The essentials: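 Cytotoxicity counter screen: CellTiter-Glo luminescence read 30 min after addition, in the same wells as the reporter assay. There, PPARd UAS-bla HEK293H cells (3000/well) were treated 17 h at 37 C with compound and 300 nM L165041.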

Assay [4] has as its target Peroxisome proliferator-activated receptor delta (Homo sapiens) (UniProt Q03181). The experiment in a line: qHTS assay to identify small molecule antagonists of the peroxisome proliferator-activated receptor delta (PPARd) signaling pathway (AID 743215; active = well fitted inhibition curve with a large enough effect in the signal ratio in the repeat runs, not every such curve was filed as active; the % refers to the signal ratio;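 also: cells stimulated with agonist L165041 at 300 nM final during compound exposure; series mostly up to about 62 µM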). The method, boiled down: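 With L165041 present at 300 nM final, compounds were incubated 17 h at 37 C on PPARd UAS-bla HEK293H cells. A FRET-based beta-lactamase substrate was then applied for 2 h at room temperature and fluorescence intensity recorded.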

The target of assay [5] is Bile acid receptor (Homo sapiens) (UniProt Q96RI1). The experiment in a line: qHTS assay to identify small molecule antagonists of the farnesoid-X-receptor (FXR) signaling pathway (AID 743217; active = well fitted inhibition curve with a large enough effect in the signal ratio in the repeat runs, not every such curve was filed as active; the % refers to the signal ratio). The essentials:
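In this cell-based antagonist screen, inhibition of CDCA-driven (50 uM final) UAS-beta-lactamase expression in HEK 293T cells was measured by FRET fluorescence following 16 h compound exposure at 37 °C.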

Assay [6] in a line: qHTS assay to identify small molecule agonists of the farnesoid-X-receptor (FXR) signaling pathway - cell viability counter screen (AID 743218). Also: nearly all actives have a fitted effect of over 45% in size. Also: potency is read from the fitted curve at half-maximal effect. The method, boiled down: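 After 16 h at 37 C with test compounds, FXR-bla HEK 293T cells were given LiveBLAzer B/G substrate for 2 h at RT and then CellTiter-Glo; luminescence was taken after 30 min.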
Assay [7] has as its target Bile acid receptor (Homo sapiens) (UniProt Q96RI1). The experiment in a line: qHTS assay to identify small molecule agonists of the farnesoid-X-receptor (FXR) signaling pathway (AID 743220; active = well fitted activation curve with a large enough effect in the signal ratio in the repeat runs, not every such curve was filed as active; the % refers to the signal ratio). The essentials:
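Beta-lactamase reporter under UAS control in GeneBLAzer FXR HEK 293T cells (5000/well) measured with LiveBLAzer FRET substrate after 2 h at room temperature. Compound exposure lasted 16 h at 37C.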

A short description of assay [8]: qHTS assay to identify small molecule antagonists of the farnesoid-X-receptor (FXR) signaling pathway - cell viability counter screen (AID 743221; active = well fitted cell-killing curve with a large enough effect in the repeat runs, not every such curve was filed as active; also: nearly all actives have a fitted effect of over 50% in size; also: potency is read from the fitted curve at half-maximal effect). The method, boiled down:
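After a 5 h settling period, FXR-bla HEK 293T cells receive compound and chenodeoxycholic acid (50 uM final) and incubate 16 h at 37 C; CellTiter-Glo luminescence, read after 30 min at room temperature, reports cell viability.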

For assay [9], the target named is Vitamin D3 receptor (Homo sapiens) (UniProt P11473). The experiment in a line: qHTS assay to identify small molecule agonists of the vitamin D receptor (VDR) signaling pathway (AID 743222; calls by dose curve). The method, boiled down:
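VDR-bla cells were seeded, left 4 h, treated with compounds in DMSO for 16 h, incubated 2 h at RT with B/G FRET substrate, and read for fluorescence.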

The target is the same in assay [10]. The experiment in a line: qHTS assay to identify small molecule antagonists of the vitamin D receptor (VDR) signaling pathway (AID 743223; active = well fitted inhibition curve with a large enough effect in the signal ratio in the repeat runs, not every such curve was filed as active; the % refers to the signal ratio). The essentials:
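Reporter line VDR-bla; stimulus 1alpha,25-(OH)2 vitamin D3, 3 nM final; compound co-addition, 16 h 37C/5% CO2; LiveBLAzer B/G substrate 2 h RT; fluorescence intensity.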

Each structure is given as a SMILES string. Several values for one entry are separate records, joined by “and”; a condition that tells them apart may be missing. Equal entries are not always repeated. Inconclusive results are not listed. Where a structure was tested more than once in an assay, its records may differ in their call. Activity calls are given as the source filed them. Unless noted, calls follow the shape of the dose curve; as a rule, active = well fitted curve in the direction sought with a large enough effect in the repeat runs; inconclusive = weak or mixed curves; inactive = no such curve, though single readings can be large; an effect the other way counts as inactive or inconclusive.

Consider 24 molecules from PubChem BioAssay (Tox21).

Chain of Bile acid receptor (Homo sapiens) (Q96RI1 whole entry, looked up): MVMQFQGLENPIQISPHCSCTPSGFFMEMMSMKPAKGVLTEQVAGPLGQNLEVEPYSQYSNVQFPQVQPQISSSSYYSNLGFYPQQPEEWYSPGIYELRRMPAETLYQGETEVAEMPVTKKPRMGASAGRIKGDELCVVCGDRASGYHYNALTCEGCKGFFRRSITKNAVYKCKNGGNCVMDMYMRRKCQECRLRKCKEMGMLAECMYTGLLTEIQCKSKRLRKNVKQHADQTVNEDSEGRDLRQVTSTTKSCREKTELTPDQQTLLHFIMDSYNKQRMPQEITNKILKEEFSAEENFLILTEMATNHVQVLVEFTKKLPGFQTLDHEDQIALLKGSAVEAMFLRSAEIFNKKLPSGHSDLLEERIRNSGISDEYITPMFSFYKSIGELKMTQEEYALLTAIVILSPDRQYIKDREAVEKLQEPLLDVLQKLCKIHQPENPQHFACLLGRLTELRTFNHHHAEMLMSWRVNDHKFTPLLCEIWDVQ
Chain of Peroxisome proliferator-activated receptor delta (Homo sapiens) (Q03181 whole entry, looked up): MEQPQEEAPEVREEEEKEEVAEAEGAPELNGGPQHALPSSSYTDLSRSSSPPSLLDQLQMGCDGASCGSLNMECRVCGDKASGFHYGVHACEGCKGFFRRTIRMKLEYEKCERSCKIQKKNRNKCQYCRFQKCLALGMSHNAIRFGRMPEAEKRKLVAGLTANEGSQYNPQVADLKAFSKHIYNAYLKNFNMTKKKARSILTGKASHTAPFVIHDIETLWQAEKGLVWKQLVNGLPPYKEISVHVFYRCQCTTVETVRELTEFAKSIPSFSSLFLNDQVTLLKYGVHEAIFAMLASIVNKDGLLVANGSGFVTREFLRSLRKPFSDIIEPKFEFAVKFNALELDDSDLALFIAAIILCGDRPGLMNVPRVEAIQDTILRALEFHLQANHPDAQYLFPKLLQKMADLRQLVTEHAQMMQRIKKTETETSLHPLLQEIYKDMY
Chain of Vitamin D3 receptor (Homo sapiens) (P11473 whole entry, looked up): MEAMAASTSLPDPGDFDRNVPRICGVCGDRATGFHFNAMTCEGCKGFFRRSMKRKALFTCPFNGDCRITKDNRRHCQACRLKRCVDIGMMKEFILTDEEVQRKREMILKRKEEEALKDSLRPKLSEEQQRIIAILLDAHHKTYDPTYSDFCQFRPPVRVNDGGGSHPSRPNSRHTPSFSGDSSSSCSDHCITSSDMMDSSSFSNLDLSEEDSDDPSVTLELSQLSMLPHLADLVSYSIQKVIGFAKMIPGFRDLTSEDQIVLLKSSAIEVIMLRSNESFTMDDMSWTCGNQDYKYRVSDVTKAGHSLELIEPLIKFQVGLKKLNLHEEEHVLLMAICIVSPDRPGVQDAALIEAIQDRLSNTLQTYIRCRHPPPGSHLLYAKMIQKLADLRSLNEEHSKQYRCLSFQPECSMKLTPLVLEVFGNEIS

`CCCCOCCOCCOC(=O)CCCCC(=O)OCCOCCOCCCC`: the Potency entry in assay [1], in [3], in [6], in [8] and in assay [9] was “inactive” each time. Besides, the result in assay [2], in assay [4], in [5] and in assay [7] was inactive.

For `NCc1cccc(CN)c1`, the Potency result in assay [1], in [3], in assay [6], in assay [8] and in assay [9] was “inactive” in each case. The outcome in [2], in [4], in assay [5] and in assay [7] was inactive.

Turning to `CCCCCC/C=C/CCCCCCCC(=O)O`, the Potency result in assay [1], in [3], in [6], in assay [8] and in [10] was “inactive” each time. Moreover, the result in assay [2], in assay [4], in [5] and in assay [7] was inactive.

Regarding `O=C(c1cc(O)c(O)c(O)c1)c1ccc(O)c(O)c1O`, the Potency entry in assay [1], in assay [3], in [6], in assay [8] and in assay [9] was “inactive” throughout. Further, the molecule was classed as inactive in assay [2], in [4], in [5] and in assay [7].

On to `CCCCC(CC)COC(=O)CCCCCCCC(=O)OCC(CC)CCCC` (configuration not stated), for which the Potency entry in assay [1], in assay [3], in [6] and in assay [8] was “inactive” in each case. Further, the outcome in assay [2], in [4], in [5] and in [7] was inactive.

For the molecule `Cc1ccc(N)c(S(=O)(=O)O)c1`, the Potency entry in assay [1], in assay [3], in assay [6], in assay [8] and in [9] was “inactive” each time. In addition, the molecule was classed as inactive in assay [2], in assay [4], in assay [5] and in [7].

Turning to `CC(C)(CO)COC(=O)C(C)(C)CO`, the Potency result in assay [1], in [3], in assay [6], in [8], in assay [9] and in assay [10] was “inactive” each time. Further, the call in assay [2], in assay [4], in [5] and in [7] was inactive.

Regarding `Clc1cc(Cl)c(Cl)cc1Cl`, the Potency result in [1], in assay [3], in assay [6] and in assay [8] was “inactive” in each case. For the same molecule, the call in assay [2] and in assay [4] was inactive.

Turning to `CCc1ccccc1O`, the Potency result in assay [1], in [3], in [6], in assay [8], in assay [9] and in assay [10] was “inactive” throughout. Moreover, the call in assay [2], in [4], in [5] and in assay [7] was inactive.

Regarding `CNC[C@H](O)[C@@H](O)[C@H](O)[C@H](O)CO`, the Potency result in assay [1], in [3], in assay [6], in [8] and in assay [9] was “inactive” each time. The call in [2], in [4], in assay [5] and in assay [7] was inactive.

Turning to `Cc1cc(O)cc(C)c1Cl`, the Potency entry in [1], in assay [3], in [6] and in assay [8] was “inactive” in each case. Moreover, the outcome in assay [2] and in assay [4] was inactive.

For the molecule `CCCCCCOC(C)=O`, the Potency result in [1], in assay [3], in [8] and in [9] was “inactive” each time. In addition, the molecule was called inactive in assay [2], in assay [4], in assay [5] and in assay [7]. Besides, the Potency entry in assay [6] was “inactive and 24.5 µM (active)”.

Regarding `C=CC(=O)OCCCCCCCC(C)C`, the Potency entry in assay [1], in assay [3], in assay [6], in assay [8], in assay [9] and in [10] was “inactive” each time. Further, the molecule was called inactive in [2], in [4], in assay [5] and in assay [7].

For the molecule `CC(C)(C)C(=O)C1C(=O)c2ccccc2C1=O`, the Potency result in assay [1], in [3], in [6], in [8], in [9] and in [10] was “inactive” each time. In addition, the outcome in assay [2], in assay [4] and in [7] was inactive.

Turning to `NC(=O)/N=N/C(N)=O`, the Potency result in assay [1], in assay [3], in [6], in [8], in assay [9] and in assay [10] was “inactive” each time. For the same molecule, the call in [2], in assay [4], in [5] and in assay [7] was inactive.

Regarding `c1ccc2[nH]cnc2c1`, the Potency result in [1], in [3], in assay [6], in [8] and in [9] was “inactive” throughout. Moreover, the molecule was classed as inactive in assay [2], in [4], in assay [5] and in [7].

Turning to `CCCCCCCCCCCCN`, the Potency result in assay [1] is “inactive and 19.5 µM (active)”; in assay [3], “inactive and 49 µM (active)”; in assay [6], “inactive and 43.6 µM (active)”; in assay [8], “inactive and 49 µM (active)”. Besides, the result in assay [2] and in assay [4] was inactive.

Consider `C=C(C)C(=O)OCC(CC)(COC(=O)C(=C)C)COC(=O)C(=C)C`, for which the Potency result in assay [1], in assay [3], in assay [6] and in [8] was “inactive” in each case. Further, the molecule was called inactive in assay [2], in [4], in assay [5] and in assay [7].

For `Clc1ccc(Cl)c(Cl)c1Cl`, the Potency result in assay [1], in assay [3], in assay [6], in assay [8] and in assay [9] was “inactive” each time. Besides, the molecule was classed as inactive in assay [2], in assay [4], in [5] and in assay [7].

Turning to `CCCCOCCO`, the Potency entry in assay [1], in [3], in assay [6], in assay [8], in [9] and in assay [10] was “inactive” throughout. Moreover, the molecule was classed as inactive in assay [2], in [4], in assay [5] and in assay [7].

For `OCC1CCCO1` (configuration not stated), the Potency entry in assay [1], in assay [3], in assay [6], in [8] and in assay [9] was “inactive” each time. For the same molecule, the molecule was classed as inactive in assay [2], in assay [4], in assay [5] and in assay [7].

With `O=S(=O)(O)c1cc(S(=O)(=O)O)c2c(N=Nc3ccccc3)c(O)ccc2c1`, the Potency result in assay [1], in assay [3], in assay [6], in [8] and in assay [9] was “inactive” throughout. Besides, the outcome in [2], in assay [4], in assay [5] and in [7] was inactive.

Take `CCCCNC(N)=O`: the Potency entry in assay [1], in assay [3], in assay [6], in [8] and in assay [9] was “inactive” in each case. The result in assay [2], in assay [4], in [5] and in assay [7] was inactive.

As for `CC(C)Cc1ccccc1`, the Potency entry in [1], in [3], in assay [6] and in [8] was “inactive” in each case. The outcome in assay [2] and in [4] was inactive.
